Among the data in PubChem BioAssay (NCI) are growth values, retold here.

Among the test systems are DU-145 prostate; K-562 leukemia; MALME-3M melanoma; MDA-MB-231 breast; RXF 393 renal; SF-268 CNS; SF-295 CNS; SF-539 CNS; UACC-257 melanoma; M14 melanoma; HCT-15 colon; HT29 colon; SNB-75 CNS; SNB-19 CNS; U251 CNS; PC-3 prostate; SK-MEL-5 melanoma; LOX IMVI melanoma; SK-MEL-28 melanoma; UACC-62 melanoma.
Common to all, as to assay: NCI-60 one-dose screen, 48 h (100 = growth as untreated, 0 = no growth, -100 = all killed)
Common to all, as to details: 10 µM unless noted

Compounds without any hit were thinned out: in the full panel of roughly 83,000, 20% have a hit.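 Plates (96-well) were seeded with cells, treated with compound at one concentration, and incubated for 48 hours before percent growth was determined.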 Values without a mark were called inactive. Calls of active or inactive are those of the source. Rule for the calls: active = growth percent below 10; inactive = the rest.

With `Cn1cc(-c2nonc2-c2cn(C)c3ccccc23)c2ccccc21`, the growth in the assay on DU-145 prostate is 16.3%; in the assay on K-562 leukemia, 9.77% (active); with MALME-3M melanoma it was 53.4%; in the assay with MDA-MB-231 breast it was 23.2%; in the assay on RXF 393 renal it was 1.39% (active); in the assay with SF-268 CNS, 48.1%. In addition, the growth with SF-295 CNS is 17.5%; in the assay with SF-539 CNS, -21.6% (active); with UACC-257 melanoma, 65.7%; with M14 melanoma, 6.28% (active); in the assay on HCT-15 colon, 30.2%; in the assay on HT29 colon it was 6.32% (active). The growth is 2.13% (active) in the assay on SNB-75 CNS; 24.7% with SNB-19 CNS; 18.8% with U251 CNS; 26.2% in the assay on PC-3 prostate; 26.2% in the assay on SK-MEL-5 melanoma; 48.5% in the assay with LOX IMVI melanoma. The growth with SK-MEL-28 melanoma is 57.4%.

In the case of `Nc1nc2ccc(-c3nc4ccc5[nH]ncc5c4c4c3CCCC4)cc2s1`, the growth is 111% in the assay on DU-145 prostate; 94.9% in the assay with K-562 leukemia; 94.5% with MALME-3M melanoma; 106% in the assay on MDA-MB-231 breast; 109% in the assay with RXF 393 renal; 98.8% in the assay with SF-268 CNS. The growth with SF-295 CNS is 108%; in the assay with SF-539 CNS it was 106%; in the assay on UACC-257 melanoma, 88.1%; in the assay with M14 melanoma it was 101%; in the assay on HCT-15 colon it was 107%; in the assay with HT29 colon, 99.2%. Besides, the growth in the assay on SNB-75 CNS is 100%; in the assay with SNB-19 CNS it was 97.7%; in the assay with U251 CNS, 102%; with PC-3 prostate, 100%; with SK-MEL-5 melanoma it was 111%; with LOX IMVI melanoma, 105%. Moreover, the growth with SK-MEL-28 melanoma was 120%.

In the case of `CCCCCC(/C=N\NC(=S)N/N=C/C(=C/c1ccccc1)CCCCC)=C\c1ccccc1`, the growth in the assay on DU-145 prostate was 88.7%; in the assay on K-562 leukemia it was 19.8%; in the assay with MALME-3M melanoma, 93.4%; in the assay on MDA-MB-231 breast, 65.6%; with RXF 393 renal, 74.8%; in the assay on SF-268 CNS, 68%. In addition, the growth is 45.7% in the assay with SF-295 CNS; 82.4% in the assay on SF-539 CNS; 98.1% with UACC-257 melanoma; 77.8% in the assay on M14 melanoma; 45.4% in the assay with HCT-15 colon; 105% in the assay with HT29 colon. The growth in the assay on SNB-75 CNS was 102%; with SNB-19 CNS it was 56.8%; in the assay with U251 CNS, 55.3%; in the assay on PC-3 prostate it was 46.1%; in the assay on SK-MEL-5 melanoma, 68.2%; with LOX IMVI melanoma it was 60.8%. Moreover, the growth in the assay with SK-MEL-28 melanoma is 93.7%.

Turning to `CN(C)CC1CCC(CN(C)C)C1=O` (configuration not stated), the growth was 115% with DU-145 prostate; 4.34% (active) in the assay on K-562 leukemia; 115% in the assay on MALME-3M melanoma; 117% with MDA-MB-231 breast; 123% in the assay with RXF 393 renal; 108% with SF-268 CNS. The growth in the assay with SF-295 CNS was 133%; in the assay on SF-539 CNS, 109%; in the assay on UACC-257 melanoma, 109%; with M14 melanoma, 108%; with HCT-15 colon, 105%; in the assay with HT29 colon, 103%. Further, the growth in the assay with SNB-75 CNS was 102%; with SNB-19 CNS, 102%; with U251 CNS it was 102%; in the assay on SK-MEL-5 melanoma, 108%; in the assay with UACC-62 melanoma, 102%; in the assay on LOX IMVI melanoma, 106%. In the assay with SK-MEL-28 melanoma, the growth was 112%.

As to `O=C1C(=O)N(Cc2ccc(-c3ccccc3)cc2)c2ccc(OC(F)(F)F)cc21`, the growth with DU-145 prostate was 36.4%; in the assay with K-562 leukemia it was 16.1%; with MALME-3M melanoma it was 62.2%; in the assay on MDA-MB-231 breast, 44.9%; with RXF 393 renal it was 76.9%; in the assay with SF-268 CNS, 49.5%. In addition, the growth in the assay with SF-295 CNS is 41.4%; in the assay with SF-539 CNS, -8.58% (active); with UACC-257 melanoma it was 72.7%; with M14 melanoma it was 44.8%; in the assay on HCT-15 colon, 10.3%; in the assay with HT29 colon it was 9.07% (active). For the same compound, the growth in the assay on SNB-75 CNS was 39.3%; in the assay with SNB-19 CNS, 43.2%; with U251 CNS it was 20.9%; in the assay on PC-3 prostate, 17.4%; in the assay with SK-MEL-5 melanoma, 92.2%; in the assay on LOX IMVI melanoma it was 20.1%. Further, the growth with SK-MEL-28 melanoma was 82.7%.

As for `COc1ccc(Nc2nc(-c3cc(O)c(C)c(C)c3O)cs2)cc1`, the growth in the assay with DU-145 prostate is 87.3%; with K-562 leukemia, 23.9%; with MALME-3M melanoma, 95.2%; with MDA-MB-231 breast, 88.5%; with RXF 393 renal, 78.7%; with SF-268 CNS, 64.7%. Moreover, the growth in the assay on SF-295 CNS is 84.1%; in the assay with SF-539 CNS, 81.6%; in the assay on UACC-257 melanoma, 98.1%; with M14 melanoma, 76.2%; in the assay on HCT-15 colon it was 50.4%; in the assay on HT29 colon, 105%. Also, the growth in the assay with SNB-75 CNS was 78.8%; with SNB-19 CNS, 102%; in the assay with PC-3 prostate, 43.9%; in the assay with SK-MEL-5 melanoma it was 82.3%; in the assay with UACC-62 melanoma, 68.9%; with LOX IMVI melanoma, 61.5%. In addition, the growth in the assay with SK-MEL-28 melanoma was 99.5%.

On to `COc1cc2c(cc1OC)C(C)N(S(N)(=O)=O)CC2` (configuration not stated), for which the growth is 105% in the assay with DU-145 prostate; 103% in the assay on K-562 leukemia; 105% with MALME-3M melanoma; 101% with MDA-MB-231 breast; 113% in the assay with RXF 393 renal; 96.2% with SF-268 CNS. Further, the growth was 104% with SF-295 CNS; 97.7% with SF-539 CNS; 100% in the assay with UACC-257 melanoma; 91.8% in the assay with M14 melanoma; 102% with HCT-15 colon; 99.8% in the assay with HT29 colon. Also, the growth was 87.6% in the assay with SNB-75 CNS; 97.6% in the assay with SNB-19 CNS; 89% with PC-3 prostate; 105% with SK-MEL-5 melanoma; 95.4% with UACC-62 melanoma; 102% with LOX IMVI melanoma. Moreover, in the assay with SK-MEL-28 melanoma, the growth was 106%.

As to `C=CCOC(=O)Nc1cccn([C@H](Cc2ccccc2)C(=O)NCCC(C)C)c1=O`, the growth in the assay with DU-145 prostate was 110%; in the assay with K-562 leukemia it was 110%; in the assay with MALME-3M melanoma, 103%; with MDA-MB-231 breast, 101%; in the assay on RXF 393 renal, 110%; with SF-268 CNS, 106%. The growth in the assay on SF-295 CNS was 94.5%; in the assay on SF-539 CNS, 109%; in the assay with UACC-257 melanoma, 102%; in the assay with M14 melanoma, 121%; with HCT-15 colon it was 111%; with HT29 colon, 99.7%. Also, the growth in the assay with SNB-75 CNS is 91.1%; in the assay with SNB-19 CNS, 85.9%; in the assay on U251 CNS, 101%; in the assay with SK-MEL-5 melanoma, 102%; in the assay on UACC-62 melanoma, 97.1%; in the assay on LOX IMVI melanoma it was 90.8%. The growth in the assay on SK-MEL-28 melanoma is 97.6%.
